Experimental data reported in PMC4336329 (PLoS ONE, 2015).
The whole screen tested about 310,000 compounds, of which about 2,200 (0.71%) showed an effect of 50% or more. The effect is printed as a negative number. The entries come from a sample that favours strong results as a whole.

Molecular target: human ether-à-go-go-related gene (hERG) potassium channel (human, UniProt Q12809)
Test: primary screen, population patch clamp on CHO cells stably expressing hERG; higher = less effect of the substance

Chain of human ether-à-go-go-related gene (hERG) potassium channel (Q12809 whole entry, looked up): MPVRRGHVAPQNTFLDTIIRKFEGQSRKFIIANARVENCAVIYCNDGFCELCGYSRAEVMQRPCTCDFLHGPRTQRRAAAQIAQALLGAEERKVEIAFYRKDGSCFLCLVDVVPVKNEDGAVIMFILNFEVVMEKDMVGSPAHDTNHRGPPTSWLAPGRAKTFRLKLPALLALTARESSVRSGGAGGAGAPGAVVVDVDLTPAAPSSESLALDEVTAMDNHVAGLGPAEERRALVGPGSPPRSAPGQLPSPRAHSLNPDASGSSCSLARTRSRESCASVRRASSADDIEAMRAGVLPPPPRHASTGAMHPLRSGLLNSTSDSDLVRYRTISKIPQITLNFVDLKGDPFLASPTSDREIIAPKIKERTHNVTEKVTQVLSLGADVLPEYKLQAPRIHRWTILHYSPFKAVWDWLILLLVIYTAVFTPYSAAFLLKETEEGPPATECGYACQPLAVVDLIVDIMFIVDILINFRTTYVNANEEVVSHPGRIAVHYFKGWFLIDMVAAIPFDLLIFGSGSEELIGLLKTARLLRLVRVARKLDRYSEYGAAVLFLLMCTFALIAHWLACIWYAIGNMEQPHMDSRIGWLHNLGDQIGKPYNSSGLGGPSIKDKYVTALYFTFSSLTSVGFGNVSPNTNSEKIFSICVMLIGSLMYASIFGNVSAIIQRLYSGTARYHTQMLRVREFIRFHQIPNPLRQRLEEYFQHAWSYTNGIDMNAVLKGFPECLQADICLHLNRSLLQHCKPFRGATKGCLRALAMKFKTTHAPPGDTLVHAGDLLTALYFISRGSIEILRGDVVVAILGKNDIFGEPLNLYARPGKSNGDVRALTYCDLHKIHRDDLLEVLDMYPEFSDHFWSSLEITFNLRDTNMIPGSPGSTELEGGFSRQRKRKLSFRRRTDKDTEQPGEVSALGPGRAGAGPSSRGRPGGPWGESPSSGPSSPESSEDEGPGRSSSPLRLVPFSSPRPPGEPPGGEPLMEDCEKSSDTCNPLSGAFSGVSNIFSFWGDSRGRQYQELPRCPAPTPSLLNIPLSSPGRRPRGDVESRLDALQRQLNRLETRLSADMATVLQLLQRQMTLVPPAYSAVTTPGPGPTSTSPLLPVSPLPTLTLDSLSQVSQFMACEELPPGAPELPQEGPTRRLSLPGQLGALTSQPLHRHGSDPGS

| SMILES | hERG current change (%, negative = inhibition) at 1uM [%] |
| --- | --- |
| COc1ccccc1Nc1ncnc2ccc(C)cc12 | 12.7 |
| Cc1ccc(S(=O)(=O)N2CCN(c3ccccc3)CC2)cc1C | 12.5 |
| CC(C)c1ccccc1NC(=O)COC(=O)CNC(=O)c1ccc(Br)cc1 | 11 |
| CCCCOc1ccc(C(=O)NCC(=O)N2CC=C(c3ccccc3)CC2)cc1 | 10.7 |
| CC(Oc1ccccc1)C(=O)N=C1SC2CS(=O)(=O)CC2N1CCc1ccccc1 (stereo not drawn) | 8.75 |
| Fc1ccccc1N1CCN(CCCc2ccccc2)CC1 | -18.4 |
| COc1ccc(Cl)cc1C(=O)Nc1ccccc1N1CCN(C(=O)C(C)C)CC1 | -19.6 |
| COc1ccccc1CCC(=O)Nc1nc2ccccc2[nH]1 | 18.7 |
| CCc1nc(SCC(=O)c2ccc(Cl)s2)c2oc3ccccc3c2n1 | 9.25 |
| O=C(NCc1ccc(C(=O)N2CCC3(CC2)OCCO3)cc1)c1ccc2c(c1)OCO2 | 5.42 |
| N=c1c(C(=O)NCc2ccco2)cc2c(=O)n3ccccc3nc2n1Cc1ccccc1 | -81.6 |
| COc1cccc(CC2(CO)CCCN(Cc3c(C)cc(C)cc3-n3cccn3)C2)c1 (stereo not drawn) | -93.1 |
| COc1ccc(S(=O)(=O)N2CCN(Cc3ccc(Cl)cc3)CC2)cc1 | -4.05 |
| CCOC(=O)N1CCC(NC(=O)c2cc(C(=O)Nc3ccc(OC)c(OC)c3)ccc2CO)CC1 | 4.41 |
| CC(=O)c1cccc(OCC(O)CNCCc2ccc(Cl)cc2)c1 (stereo not drawn) | 10.6 |
| O=C(OCC(=O)N1CCCC1)c1c2c(nc3ccccc13)CCCCC2 | 9.48 |
| Cc1cc2[nH]c3c(c[n+](C)c4ccccc34)c2cc1C.[I-] | -75.9 |
| COc1ccc(C(C(O)C(=O)c2c[nH]c3ccccc23)N2CCN(c3ccc(OC)cc3)CC2)cc1 (stereo not drawn) | 2.28 |
| CN1CCC(CO)(Cc2ccccc2)CC1 | 4.74 |
| COc1ccc2[nH]c(CN3CCN(CC(C)C)C(CCO)C3)c(C)c2c1 (stereo not drawn) | 5.18 |
| CN(CC(=O)Nc1cccc(F)c1)C(=O)c1ccccc1Sc1ccccc1C#N | -8.06 |
| CC(=O)c1ccc(NC(=S)Nc2cccc(Cl)c2C)cc1 | 12.3 |
| Cc1ccc(CC(=O)NC2CCN(Cc3ccccc3)CC2)cc1 | 7.9 |

| SMILES | hERG current change (%, negative = inhibition) at 1uM [%] |
| --- | --- |
| COc1ccccc1CNn1c(-c2cccc(C)c2)nc2ccccc2c1=O | 5.72 |
| CC1C=CCC2C(=O)N(c3ccccc3OC(=O)c3cccs3)C(=O)C12 (stereo not drawn) | 9.04 |
| O=C(Nc1ccc(S(=O)(=O)NC2CCCCC2)cc1)c1ccc(Br)o1 | 1.61 |
| CCc1ccc2c(CN(CC)Cc3nc4ccccc4c(=O)[nH]3)cc(=O)oc2c1 | -60.5 |
| COc1ccccc1C1CCN(Cc2ccc(Cl)c(Cl)c2)CC1 | 10.4 |
| COC(=O)c1ccccc1NC(=O)CN1CCN(C23CC4CC(CC(C4)C2)C3)CC1 | -75 |
| Cc1ccc(CS(=O)(=O)Cc2ccc(C(=O)N3CCC4(CC3)OCCO4)o2)cc1 | -1.4 |
| O=C(CSc1nnc(-c2cccnc2)n1-c1ccc(F)cc1)NCc1ccc2c(c1)OCO2 | -54.5 |
| Oc1c(Cl)cc(Cl)cc1C=Nc1ccc(N2CCOCC2)cc1 | 9.19 |
| C=CCNC(=O)C1CCN(c2ccc(S(=O)(=O)N3CCOCC3)cc2[N+](=O)[O-])CC1 | -2.79 |
| COc1cccc(OCC(O)CN2CCC(C)CC2)c1.Cl (stereo not drawn) | 3.42 |
| Cc1cc2oc(C(=O)N3CCN(CCc4ccccn4)CC3)c(C)c2cc1C | -6.88 |
| Cc1ccc(NC(=O)COc2ccccc2C(N)=O)cc1S(=O)(=O)N1CCCCCC1 | -0.137 |
| Cc1ccnc(NS(=O)(=O)c2ccc(NS(=O)(=O)c3ccc(Br)cc3)cc2)n1 | 16.1 |
| COc1ccc(C(C)=O)cc1CN1C(=O)NC2(CCCCCCC2)C1=O | 19.8 |
| Cc1ccc(-n2ncc3c2CC(C)(C)CC3NC(=O)c2ccncc2)cc1 (stereo not drawn) | -48.8 |
| O=C(NCCO)/C(=C/c1cccc([N+](=O)[O-])c1)NC(=O)c1ccco1 | 9.43 |
| C/C(N)=C(\C#N)C(=O)NCc1ccccn1 | 10.9 |
| Cc1cc(=O)n(C)c(=O)n1CCCCOc1ccc([N+](=O)[O-])cc1 | -66.8 |
| COC(=O)[C@H](C)NC(=O)Nc1ccc(C)c(C)c1 | 15.2 |
| CCOc1cc(NC(=S)NCCCN2CCOCC2)c(OCC)cc1NC(=O)c1cccc(F)c1 | -0.782 |
| CC1CN(C(=O)Nc2ccc(F)cc2F)CC(C)O1 (stereo not drawn) | -1.61 |
| O=C(O)C(Cc1c[nH]c2ccccc12)NS(=O)(=O)c1ccc(Cl)c(C(F)(F)F)c1 (stereo not drawn) | 7.86 |

| SMILES | hERG current change (%, negative = inhibition) at 1uM [%] |
| --- | --- |
| CC1CCCC(C)N1CCCNC(=O)CN1C(=O)c2cccnc2Oc2ccc(Cl)cc21 (stereo not drawn) | 6.15 |
| CC1CCN(CCCCOc2ccccc2-c2ccccc2)CC1.O=C(O)C(=O)O | -74.9 |
| COc1ccc(C(=O)OCCc2sc[n+](CC(=O)c3ccccc3)c2C)cc1.[Br-] | 9.69 |
| O=C(c1ccccc1)c1c[nH]c(C(=O)C(Cl)(Cl)Cl)c1 | 16 |
| Br.CC(C)(C)C(=O)CN1C2=NCCN2c2ccccc21 | 2.72 |
| Cc1ccc2c(c1)nnn2C1CCN(CC(=O)Nc2ccc(F)cc2)CC1 | -20.7 |
| OCC1(CCOc2ccccc2)CCN(Cc2ccc3c(c2)OCCO3)CC1 | -31.2 |
| O=C1C2CCCCN2C(=O)N1CCCCN1CCN(c2ccc([N+](=O)[O-])cc2)CC1 (stereo not drawn) | -80.7 |
| Cn1ccc(NC(=O)c2ccc(Cl)cc2)n1 | 11 |
| Cc1ccc(CN2CCN(Cc3cccn3-c3nccs3)CC2CCO)cc1 (stereo not drawn) | -79.7 |
| Cl.OC(CN1C2=NCCCN2c2ccccc21)c1ccc2c(c1)OCO2 (stereo not drawn) | -68.6 |
| O=C(NC1CC2CCCC(C1)N2Cc1ccccc1)c1cccc(Cl)c1 (stereo not drawn) | -12.1 |
| COc1ccccc1CNC(=O)C1CCN(Cc2nc(-c3cccc(Cl)c3)oc2C)CC1 | -68.3 |
| COC(=O)c1ccc(COc2ccc(/C=N/NC(=O)C(=O)Nc3ccc(OC)cc3)cc2OC)o1 | 9.15 |
| F[B-](F)(F)F.OCC[NH+]=c1cc(-c2ccccc2)oc2ccc(Cl)cc12 | -71.1 |
| COc1ccc(C=O)cc1Cn1c(=O)n(CCC(=O)NCc2ccco2)c(=O)c2sccc21 | 5.91 |
| Cc1ccc(S(=O)(=O)N[C@@H](CC(C)C)C(=O)NCc2ccco2)cc1 | 3.58 |
| CCCOc1ccc(C2c3c(oc4cc(C)c(C)cc4c3=O)C(=O)N2CCCN2CCOCC2)cc1 (stereo not drawn) | 7.1 |
| CCOC(=O)CSc1nc2cc(C(=O)NCC3CCCO3)ccc2c(=O)n1Cc1ccco1 (stereo not drawn) | -18.2 |
| O=C(NCCS(=O)(=O)N1CCN(c2ccccc2F)CC1)C1CC(=O)N(c2ccc(F)cc2)C1 (stereo not drawn) | 5.78 |
| COc1cc(C2C(C#N)=C(N)Oc3cc(C)oc(=O)c32)cc(OC)c1OC (stereo not drawn) | 20.5 |
| C=CCNC(=O)/C(=C\c1ccc(OC)cc1)NC(=O)c1ccc([N+](=O)[O-])cc1 | -64.7 |
| CCCN1C2CCCC1CC(NC(=O)c1cccc(Cl)c1)C2 (stereo not drawn) | -2.98 |

| SMILES | hERG current change (%, negative = inhibition) at 1uM [%] |
| --- | --- |
| CCc1ccc(NC(=O)C(=O)NCCN2CCN(Cc3ccc([N+](=O)[O-])cc3)CC2)cc1 | -67.4 |
| CCn1c(SCC(=O)Nc2ccccc2OC)nc(O)cc1=O | 10 |
| O=C(COc1ccccc1)NC1CCN(Cc2ccccc2)CC1 | -8.39 |
| CCn1c(SCC(=O)c2c(N)n(C)c(=O)n(C)c2=O)nnc1-c1ccccc1 | 14.2 |
| COc1ccc(C2C=C(Nc3ccccc3)C(=O)N2c2ccccc2)cc1OC (stereo not drawn) | 20.1 |
| Cc1cccc2cc(C#N)c(NCCCn3ccnc3)nc12 | -11.1 |
| COC(=O)c1cc(S(=O)(=O)NCC2CCN(Cc3ccc(F)cc3)CC2)c[nH]1 | 7.24 |
| O=C1CCN(CCc2ccccc2)CCN1[C@H](COc1ccccc1)c1ccccc1 | -82.8 |
| COc1cccc(S(=O)(=O)NCC(=O)N2CCCCCC2)c1 | 25 |
| NC(=O)C1CCN(CC(=O)Nc2cc(S(=O)(=O)N3CCOCC3)ccc2N2CCCC2)CC1 | -1.18 |
| CN1CCN(c2ccc([N+](=O)[O-])cc2C(=O)c2ccc(Cl)cc2)CC1 | -24.3 |
| COc1ccc(N2CCN(C(=O)c3ccc(Br)cc3)CC2)c([N+](=O)[O-])c1 | -30.1 |
| Cc1cccc2[nH]c3c(N4CCN(C(=O)c5ccco5)CC4)ncnc3c12 | -5.77 |
| O=C(CCCN1C(=O)C2CCCCN2C1=O)N1CCN(c2ccc([N+](=O)[O-])cc2)CC1 (stereo not drawn) | -78.5 |
| O=C(CSc1nnnn1-c1ccccc1)NCC1(N2CCCCC2)CCCCC1 | -23.9 |
| COc1ccc2nc(NC(=O)c3ccoc3C)sc2c1 | 17.6 |
| CN(C)/C=N/c1ncc(C(=O)c2ccc(Cl)cc2Cl)s1 | -4.09 |
| C[C@@H]1CC=C[C@H]2[C@H]1C(=O)N(Cc1ccccc1)[C@H]2c1ccc(-c2ccoc2)cc1F | 17.9 |
| Cc1cccn2c(=O)c3cc(C(=O)NC4CCCCCC4)sc3nc12 | 15.1 |
| OC(COCc1ccco1)CN1CCN(C(c2ccccc2)c2ccccc2)CC1 (stereo not drawn) | -79.1 |
| O=C(NC1CCN(Cc2ccccc2Cl)CC1)c1ccccc1 | 10 |
